# Test results as given in PubChem BioAssay.
# Records with an inconclusive call do not appear. Activity calls are given as the source filed them. Rule as the data show it, unless noted: active = inhibition above about 80%; inactive = the rest.
# How the values were obtained:
# [1] = viability loss in pontine glioma line – cell-based, SU-DIPG-XVII, MIPE5.0, CellTiter-Glo, qHTS, dose response (AID 1347060; cut-off not given, nearly all actives have AC50 up to about 26 µM;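 as to AC50: cells exposed to compound for 48 hours before viability readout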); details: CellTiter-Glo ATP luminescence
# [2] = viability loss in pontine glioma line – cell-based, SU-DIPG-XIII, MIPE5.0, CellTiter-Glo, qHTS, dose response (AID 1347064; cut-off not given, nearly all actives have AC50 up to about 23 µM;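 as to AC50: cells exposed to compound for 48 hours before the viability read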); details: CellTiter-Glo ATP luminescence
# [3] = viability loss in pontine glioma line – cell-based, SU-DIPG-XXV, MIPE5.0, CellTiter-Glo, qHTS, dose response (AID 1347065; cut-off not given, nearly all actives have AC50 up to about 26 µM;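 also: cells exposed to compound for 48 hours before ATP readout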); details: CellTiter-Glo ATP luminescence
# [4] = JHH-DIPG-1 glioma cell viability, MIPE5.0 library, CellTiter-Glo luminescence, qHTS (AID 1347067; cut-off not given, nearly all actives have AC50 up to about 26 µM;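 also: cells exposed to compound for 48 hours before readout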); details: JHH-DIPG-1 glioma viability, CellTiter-Glo ATP luminescence
# [5] = growth inhibition of DIPG cells – cell-based, MIPE5.0 library, qHTS (AID 1347068; cut-off not given, nearly all actives have IC50 up to about 30 µM); details: SU-DIPG-XXV viability
# [6] = growth inhibition, single agent or in combination, cell-based, chromothripsis tumors, cisplatin or BGB combos (AID 1671449); details: LFS_MB_P medulloblastoma cells;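 also: cells exposed for 96 hours; 0% = vehicle DMSO and 100% = killing by high DMSO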
# [7] = growth inhibition, single agent and combos, cell-based, chromothripsis tumors, cisplatin or BGB combos (AID 1671450); details: HDN33 neuroblastoma cells, stronger effect = higher value;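 also: cells exposed to compound for four days; 0% = vehicle DMSO and 100% = cell killing by high DMSO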
# [8] = growth inhibition, single agents and combos, ICB984, cell-based, cisplatin or BGB combos, synergistic combos for chromothripsis tumors (AID 1671451; call rule not given here;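 also: cells exposed for 96 hours before readout; 0% = vehicle DMSO and 100% = killing by high DMSO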); details: ICB984 medulloblastoma cells, drug combinations, stronger effect = higher value
# [9] = growth inhibition, single agents and combos, LFS_MB_1R, cell-based, cisplatin or BGB combos, synergistic combos for chromothripsis tumors (AID 1671452); details: LFS_MB_1R medulloblastoma cells, stronger effect = higher value;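 also: cells exposed for 96 hours before readout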
# [10] = growth inhibition, single agents and combos, HTB85, cell-based, BGB or cisplatin IC20 combos, synergistic combos for chromothripsis tumors (AID 1671453); details: HTB85 osteosarcoma cells, drug combinations, stronger effect = higher value;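 also: cells exposed for 96 hours before readout; 0% = vehicle DMSO and 100% = high DMSO killing control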
# [11] = growth inhibition, single agents and combos, CRL2098, cell-based, BGB or cisplatin IC20 combos, synergistic combos for chromothripsis tumors (AID 1671454); details: CRL2098 osteosarcoma cells, drug combinations, stronger effect = higher value;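 also: cells exposed for 96 h before readout; 0% = vehicle DMSO and 100% = killing by high DMSO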
# [12] = growth inhibition, single agents and combos, HD-MB03, cell-based, BGB or cisplatin IC20 combos, synergistic combos for chromothripsis tumors (AID 1671455; in the data active = inhibition above about 83%;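 also: 0% = vehicle DMSO and 100% = high DMSO as cytotoxic control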); details: HD-MB03 medulloblastoma cells, stronger effect = higher value
# [13] = growth inhibition, single agents and combos, UWB1.289, cell-based, BGB or cisplatin combos, synergistic combos for chromothripsis tumors (AID 1671456); details: UWB1.289 ovarian carcinoma cells, stronger effect = higher value;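 also: cells exposed to compound for four days; 0% = vehicle DMSO and 100% = killing by high DMSO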
# [14] = growth inhibition, MDA-MB-436, cell-based, BGB or cisplatin combos, synergistic combos for chromothripsis tumors (AID 1671458; call rule not given here;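 also: cells exposed for 96 hours; 0% = vehicle DMSO and 100% = killing by high DMSO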); details: MDA-MB-436 breast carcinoma growth inhibition, drug combinations, stronger effect = higher value
# [15] = BT084 cell growth, single and combined drugs, ICGC_MB145, cisplatin and BGB IC40 combos (AID 1671461); details: BT084 medulloblastoma cells, drug combinations, stronger effect = higher value;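 also: cells exposed to drugs for 96 hours; 0% = vehicle DMSO and 100% = high DMSO full killing control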
# [16] = RCMB18 cell growth, single agent and combined, cisplatin and BGB IC40 combos (AID 1671462); details: RCMB18 medulloblastoma cells, stronger effect = higher value;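 also: cells exposed to compound for four days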
# [17] = CRL1545 cell growth, single agent and combined, cisplatin and BGB IC20 combos (AID 1671464); details: CRL1545 osteosarcoma cells, stronger effect = higher value;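 also: cells exposed to compound for 96 hours before readout; 0% = vehicle DMSO and 100% = high DMSO killing control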
# [18] = viability loss with induced miR-34 in A549 – imaging, A549 dox-inducible miR-34, nuclei and caspase counts, primary screen (AID 1347080;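 active = compounds whose cell count with miR-34 switched on is under 0.7 times the count with it off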); details: A549 miR-34 inducible, Hoechst nuclei count, 48 h
# [19] = MELAS cybrid and Rieske KO viability enhancers – cell-based, MELAS cybrids, Rieske KO mouse fibroblasts, CellTiter-Glo, primary screen (AID 1508586;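 active = mean z-score across replicates of 1.96 or higher in either the MELAS or the Rieske mutant cell line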;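 also: z relative to plate mean and SD of compound and empty wells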); details: low glucose
# [20] = measured here: combination with BGB IC40, at 0.05 µM
# [21] = measured here: with BGB IC20 combination, at 0.5 µM
# [22] = measured here: with cisplatin IC20 combination, at 0.5 µM
# [23] = measured here: combination with cisplatin, at 0.5 µM
structure (smiles),measurement,setting,value
CCOc1ccc(-n2c([C@@H](C)N(Cc3cccnc3)C(=O)Cc3ccc(F)c(C(F)(F)F)c3)nc3ncccc3c2=O)cc1,outcome,[1],inactive
same,outcome,[2],inactive
same,outcome,[3],inactive
same,outcome,[4],inactive
same,outcome,[5],inactive
CC(=O)[C@]1(N)Cc2c(O)c3c(c(O)c2[C@@H](O[C@H]2C[C@H](O)[C@H](O)CO2)C1)C(=O)c1ccccc1C3=O,AC50,[1],16.6 µM (active)
same,AC50,[2],16.6 µM (active)
same,AC50,[3],20.9 µM (active)
same,AC50,[4],16.6 µM (active)
same,outcome,[5],inactive
same,inhibition,"[6]; at 0.5 µM, stronger effect = higher value",-12.9% (inactive)
same,inhibition,"[6]; measured here: combination with BGB IC20, at 0.005 µM",-16.8%
same,inhibition,"[6]; measured here: combination with BGB IC40, at 0.005 µM",-30.9%
same,inhibition,[6]; [20],-51.9%
same,inhibition,"[6]; measured here: combination with cisplatin, at 0.5 µM, stronger effect = higher value",-19.4%
same,inhibition,"[6]; measured here: combination with cisplatin, at 5 µM, stronger effect = higher value",104%
same,inhibition,"[7]; BGB combo, at 5 µM",96.4%
same,inhibition,[7]; at 0.5 µM,-0.33% (inactive)
same,inhibition,"[7]; cisplatin combo, at 5 µM",97.3%
same,inhibition,[7]; [21],0.353%
same,inhibition,[7]; [22],-4.83%
same,inhibition,"[7]; single agent, at 5 µM",98.2%
same,inhibition,"[8]; BGB IC20 combo, at 0.005 µM",2.76%
same,inhibition,"[8]; BGB IC40 combo, at 0.005 µM",-3.55%
same,inhibition,"[8]; BGB IC40 combo, at 0.05 µM",86.2%
same,inhibition,[8]; at 0.5 µM,-21.5% (inactive)
same,inhibition,"[8]; cisplatin combo, at 0.05 µM",85.8%
same,inhibition,"[8]; cisplatin combo, at 0.5 µM",-10.1%
same,inhibition,"[8]; cisplatin combo, at 5 µM",-12.5%
same,inhibition,"[8]; measured here: 5 uM single agent, at 5 µM",-13.2%
same,inhibition,[9]; at 0.5 µM,-7.63% (inactive)
same,inhibition,[9]; [20],-7.53%
same,inhibition,[9]; [23],-2.7%
same,inhibition,"[9]; measured here: combination with cisplatin, at 5 µM",81.1%
same,inhibition,[10]; at 0.5 µM,-1.28% (inactive)
same,inhibition,"[10]; measured here: with BGB IC20, at 0.5 µM",3.02%
same,inhibition,"[10]; measured here: with BGB IC20, at 5 µM",79.1%
same,inhibition,"[10]; measured here: with cisplatin IC20, at 0.5 µM",-5.97%
same,inhibition,"[10]; measured here: with cisplatin IC20, at 5 µM",82.6%
same,inhibition,"[10]; single agent, at 5 µM",81.3%
same,inhibition,[11]; at 0.5 µM,-28.4% (inactive)
same,inhibition,"[11]; measured here: combination with BGB at IC20, at 0.5 µM",-13.2%
same,inhibition,"[11]; measured here: combination with cisplatin at IC20, at 0.5 µM",-55.8%
same,inhibition,[12]; at 0.5 µM,-4.21% (inactive)
same,inhibition,"[12]; measured here: combo with BGB at IC20, at 0.5 µM",5.01%
same,inhibition,"[12]; measured here: combo with cisplatin at IC20, at 0.5 µM",-12.8%
same,inhibition,[13]; at 0.5 µM,13.8% (inactive)
same,inhibition,"[13]; measured here: inhibition with BGB combination, at 0.05 µM",-13.2%
same,inhibition,"[13]; measured here: inhibition with cisplatin combination, at 0.05 µM",8.23%
same,inhibition,[14]; at 0.5 µM,-0.11% (inactive)
same,inhibition,"[14]; measured here: BGB combination, at 0.5 µM",-3.77%
same,inhibition,"[14]; measured here: BGB combination, at 5 µM",73.9%
same,inhibition,"[14]; measured here: cisplatin combination, at 0.5 µM",-8.99%
same,inhibition,"[14]; measured here: cisplatin combination, at 5 µM",84%
same,inhibition,[15]; at 0.5 µM,22.6% (inactive)
same,inhibition,"[15]; cisplatin combination, at 0.5 µM",-12.8%
same,inhibition,"[15]; cisplatin combination, at 5 µM",84.4%
same,inhibition,"[15]; measured here: BGB IC40 combination 0.05 uM, at 0.05 µM",-38.7%
same,inhibition,"[15]; single agent, at 5 µM",86.5%
same,inhibition,[16]; at 0.5 µM,9% (inactive)
same,inhibition,"[16]; cisplatin combo, at 5 µM",89.6%
same,inhibition,"[16]; measured here: BGB IC40 combination, at 0.05 µM",-27.7%
same,inhibition,[16]; [23],31.1%
same,inhibition,"[16]; single agent, at 5 µM",89.9%
same,inhibition,[17]; at 0.5 µM,20% (inactive)
same,inhibition,[17]; [21],-1.69%
same,inhibition,[17]; [22],29.7%
same,inhibition,"[17]; single agent, at 0.05 µM",22.1%
same,inhibition,"[17]; single agent, at 5 µM",90.1%
COc1nc(N)nc2c1ncn2C1OC(CO)C(O)C1O (stereo not given),outcome,[1],inactive
same,outcome,[2],inactive
same,outcome,[3],inactive
same,outcome,[4],inactive
same,outcome,[5],inactive
same,fold change,"[18]; stronger effect = lower value, cell number ratio, induced over uninduced",0.895 (inactive)
same,fold change,[18]; measured here: relative caspase fold change +Dox/-Dox,0.879
same,cell count,"[18]; measured here: total cells with miR-34 induction, stronger effect = lower value",6660
same,cell count,[18]; measured here: total cells without miR-34 induction,7440
same,z-score,"[19]; MELAS cybrid survival, CellTiter-Glo 48 h, stronger effect = higher value",-0.422 (inactive)
same,z-score,"[19]; Rieske KO mouse fibroblast survival, CellTiter-Glo 72 h",-0.253
